# Measurements reported in the supplement of paper PMC12024424.
# Structures can show the parent of a compound that is named as a salt.
# Tested on: Staphylococcus aureus Sa2 (MRSA, cystic fibrosis isolate)
# Assay: growth reduction vs untreated control (OD550); higher = stronger antibacterial activity
# Conditions: 0.1 mM; 24 h
# Description: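 Single-dose screen of the MedChem Express Drug Repurposing Library (0.1 mM, 1% DMSO) against planktonic MRSA S. aureus Sa2 (CF isolate) in TSB in 96-well plates, 37 °C aerobic, 24 h. Assays were run in triplicate and repeated twice.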
row,Compound,growth reduction [%]
1,CCNC1=Nc2ccc(Cl)cc2C(C)(c2ccccc2)O1 (stereo not drawn) [Etifoxine],100
2,Fc1ccc(C(OCCN2CCN(CCCc3ccccc3)CC2)c2ccc(F)cc2)cc1 [Vanoxerine (dihydrochloride)],100
3,Cc1cc2c(C(C)C)c(O)c(O)c(C=O)c2c(O)c1-c1c(C)cc2c(C(C)C)c(O)c(O)c(C=O)c2c1O [(R)-(-)-Gossypol acetic acid],96
4,O=c1[nH]c2ccccc2n1C1CCN(CCCC(c2ccc(F)cc2)c2ccc(F)cc2)CC1 [Pimozide],100
5,c1ccc2c(c1)Sc1ccccc1N2CC1CN2CCC1CC2 (stereo not drawn) [Mequitazine],99.3
6,C[S+]([O-])CCCCN=C=S (stereo not drawn) [Sulforaphane],97.9
7,CC[C@H](C)C1O[C@]2(C=C[C@@H]1C)C[C@@H]1C[C@@H](C/C=C(\C)[C@@H](O[C@H]3C[C@H](OC)[C@@H](O[C@H]4C[C@H](OC)[C@H](NC)[C@H](C)O4)[C@H](C)O3)[C@@H](C)/C=C/C=C3\CO[C@@H]4[C@H](O)C(C)=C[C@@H](C(=O)O1)[C@]34O)O2 (stereo partly drawn) [Emamectin (Benzoate)],98
8,O=C(O)c1nn(Cc2ccc(Cl)cc2Cl)c2ccccc12 [Lonidamine],90.9
9,Cc1cc2c(C(C)C)c(O)c(O)c(C=O)c2c(O)c1-c1c(C)cc2c(C(C)C)c(O)c(O)c(C=O)c2c1O [Gossypol],98.4
10,Cc1cc2c(C(C)C)c(O)c(O)c(C=O)c2c(O)c1-c1c(C)cc2c(C(C)C)c(O)c(O)c(C=O)c2c1O [Gossypol (acetic acid)],99.3
11,COc1cccc2c1cc([N+](=O)[O-])c1c(C(=O)O)cc3c(c12)OCO3 [Aristolochic acid A],95.3
12,O=c1c2ccccc2[se]n1-c1ccccc1 [Ebselen],99.8
13,O=C(CNC(=O)c1ccc(C2=NOC(c3cc(Cl)cc(C(F)(F)F)c3)(C(F)(F)F)C2)c2ccccc12)NCC(F)(F)F (stereo not drawn) [Afoxolaner],100
